This note sets out measurements from article PMC9911399, “Two distinct binding modes provide the RNA-binding protein RbFox with extraordinary sequence specificity”.

T1: RBFOX1 RRM RbFoxmut (Fox-RRM*) (Homo sapiens, UniProt Q9NWB1 109-208, R118D;E147R;N151S;E152T)
T1 sequence: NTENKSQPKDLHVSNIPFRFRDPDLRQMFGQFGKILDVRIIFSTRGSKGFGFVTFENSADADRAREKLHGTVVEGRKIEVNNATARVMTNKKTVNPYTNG

B1: GCCAUCG (DNA:RNA)
RNA: GGGAGACCGGAAUUCAGAUUGUCCGCCAUCGUUAAAUCCCGUCGUAGCCACCA
DNA 1: CAATCTGAATTCCGGTCTCCC
DNA 2: TGGTGGCTACGACGGGATT
B2: GUCAUAC (DNA:RNA)
RNA: B1 RNA with C26U, C30A, G31C
DNA 1: CAATCTGAATTCCGGTCTCCC
DNA 2: TGGTGGCTACGACGGGATT
B3: AUUUCGA (DNA:RNA)
RNA: GGGAGACCGGAAUUCAGAUUGUCCAUUUCGAUUAAAUCCCGUCGUAGCCACCA
DNA 1: CAATCTGAATTCCGGTCTCCC
DNA 2: TGGTGGCTACGACGGGATT
B4: AAACAAG (DNA:RNA)
RNA: B3 RNA with U26A, U27A, U28C, C29A, G30A, A31G
DNA 1: CAATCTGAATTCCGGTCTCCC
DNA 2: TGGTGGCTACGACGGGATT
B5: UAAUACC (DNA:RNA)
RNA: B3 RNA with A25U, U26A, U27A, C29A, G30C, A31C
DNA 1: CAATCTGAATTCCGGTCTCCC
DNA 2: TGGTGGCTACGACGGGATT
B6: AGCUAUA (DNA:RNA)
RNA: B3 RNA with U26G, U27C, C29A, G30U
DNA 1: CAATCTGAATTCCGGTCTCCC
DNA 2: TGGTGGCTACGACGGGATT
B7: AGUGGCA (DNA:RNA)
RNA: B3 RNA with U26G, U28G, C29G, G30C
DNA 1: CAATCTGAATTCCGGTCTCCC
DNA 2: TGGTGGCTACGACGGGATT
B8: CAAAUUG (DNA:RNA)
RNA: B1 RNA with G25C, C26A, C27A, C30U
DNA 1: CAATCTGAATTCCGGTCTCCC
DNA 2: TGGTGGCTACGACGGGATT
B9: GGGUGUC (DNA:RNA)
RNA: B3 RNA with A25G, U26G, U27G, C29G, G30U, A31C
DNA 1: CAATCTGAATTCCGGTCTCCC
DNA 2: TGGTGGCTACGACGGGATT
B10: GGGUGUG (DNA:RNA)
RNA: B1 RNA with C26G, C27G, A28U, U29G, C30U
DNA 1: CAATCTGAATTCCGGTCTCCC
DNA 2: TGGTGGCTACGACGGGATT
B11: GGGGGUG (DNA:RNA)
RNA: B1 RNA with C26G, C27G, A28G, U29G, C30U
DNA 1: CAATCTGAATTCCGGTCTCCC
DNA 2: TGGTGGCTACGACGGGATT
B12: GCGGGUG (DNA:RNA)
RNA: B1 RNA with C27G, A28G, U29G, C30U
DNA 1: CAATCTGAATTCCGGTCTCCC
DNA 2: TGGTGGCTACGACGGGATT
B13: GGGGGUC (DNA:RNA)
RNA: B1 RNA with C26G, C27G, A28G, U29G, C30U, G31C
DNA 1: CAATCTGAATTCCGGTCTCCC
DNA 2: TGGTGGCTACGACGGGATT
B14: CCGGGUG (DNA:RNA)
RNA: B1 RNA with G25C, C27G, A28G, U29G, C30U
DNA 1: CAATCTGAATTCCGGTCTCCC
DNA 2: TGGTGGCTACGACGGGATT
B15: GGUCUGG (DNA:RNA)
RNA: B1 RNA with C26G, C27U, A28C, C30G
DNA 1: CAATCTGAATTCCGGTCTCCC
DNA 2: TGGTGGCTACGACGGGATT
B16: ACUUCCA (DNA:RNA)
RNA: B3 RNA with U26C, G30C
DNA 1: CAATCTGAATTCCGGTCTCCC
DNA 2: TGGTGGCTACGACGGGATT
B17: CCAGGGC (DNA:RNA)
RNA: B3 RNA with A25C, U26C, U27A, U28G, C29G, A31C
DNA 1: CAATCTGAATTCCGGTCTCCC
DNA 2: TGGTGGCTACGACGGGATT
B18: AGUUAUG (DNA:RNA)
RNA: B3 RNA with U26G, C29A, G30U, A31G
DNA 1: CAATCTGAATTCCGGTCTCCC
DNA 2: TGGTGGCTACGACGGGATT
B19: ACCUUAA (DNA:RNA)
RNA: B3 RNA with U26C, U27C, C29U, G30A
DNA 1: CAATCTGAATTCCGGTCTCCC
DNA 2: TGGTGGCTACGACGGGATT
B20: CCCGCAU (DNA:RNA)
RNA: B1 RNA with G25C, A28G, U29C, C30A, G31U
DNA 1: CAATCTGAATTCCGGTCTCCC
DNA 2: TGGTGGCTACGACGGGATT
B21: CUUCACC (DNA:RNA)
RNA: B3 RNA with A25C, U28C, C29A, G30C, A31C
DNA 1: CAATCTGAATTCCGGTCTCCC
DNA 2: TGGTGGCTACGACGGGATT
B22: CGAGUAU (DNA:RNA)
RNA: B1 RNA with G25C, C26G, C27A, A28G, C30A, G31U
DNA 1: CAATCTGAATTCCGGTCTCCC
DNA 2: TGGTGGCTACGACGGGATT
B23: CCCCUGG (DNA:RNA)
RNA: B1 RNA with G25C, A28C, C30G
DNA 1: CAATCTGAATTCCGGTCTCCC
DNA 2: TGGTGGCTACGACGGGATT
B24: UGGUUGU (DNA:RNA)
RNA: B3 RNA with A25U, U26G, U27G, C29U, A31U
DNA 1: CAATCTGAATTCCGGTCTCCC
DNA 2: TGGTGGCTACGACGGGATT
B25: UGGUGGU (DNA:RNA)
RNA: B3 RNA with A25U, U26G, U27G, C29G, A31U
DNA 1: CAATCTGAATTCCGGTCTCCC
DNA 2: TGGTGGCTACGACGGGATT
B26: UGGUUGG (DNA:RNA)
RNA: B3 RNA with A25U, U26G, U27G, C29U, A31G
DNA 1: CAATCTGAATTCCGGTCTCCC
DNA 2: TGGTGGCTACGACGGGATT
B27: UGUUUGG (DNA:RNA)
RNA: B3 RNA with A25U, U26G, C29U, A31G
DNA 1: CAATCTGAATTCCGGTCTCCC
DNA 2: TGGTGGCTACGACGGGATT
B28: UGGUUUG (DNA:RNA)
RNA: B1 RNA with G25U, C26G, C27G, A28U, C30U
DNA 1: CAATCTGAATTCCGGTCTCCC
DNA 2: TGGTGGCTACGACGGGATT
B29: CUGGUUG (DNA:RNA)
RNA: B1 RNA with G25C, C26U, C27G, A28G, C30U
DNA 1: CAATCTGAATTCCGGTCTCCC
DNA 2: TGGTGGCTACGACGGGATT
B30: UGGUUCC (DNA:RNA)
RNA: B1 RNA with G25U, C26G, C27G, A28U, G31C
DNA 1: CAATCTGAATTCCGGTCTCCC
DNA 2: TGGTGGCTACGACGGGATT
B31: GUCCUGG (DNA:RNA)
RNA: B1 RNA with C26U, A28C, C30G
DNA 1: CAATCTGAATTCCGGTCTCCC
DNA 2: TGGTGGCTACGACGGGATT
B32: UGGUUUC (DNA:RNA)
RNA: B3 RNA with A25U, U26G, U27G, C29U, G30U, A31C
DNA 1: CAATCTGAATTCCGGTCTCCC
DNA 2: TGGTGGCTACGACGGGATT
B33: UGGUUCG (DNA:RNA)
RNA: B1 RNA with G25U, C26G, C27G, A28U
DNA 1: CAATCTGAATTCCGGTCTCCC
DNA 2: TGGTGGCTACGACGGGATT
B34: UGGUUUU (DNA:RNA)
RNA: B3 RNA with A25U, U26G, U27G, C29U, G30U, A31U
DNA 1: CAATCTGAATTCCGGTCTCCC
DNA 2: TGGTGGCTACGACGGGATT

Changes are numbered by the printed parent chain; changes in the protein carry UniProt numbers. Over roughly 16,000 sequences, “ka relative to ugcaugu” has its median near 0.096; the highest 2% begin near 0.35. Only a selection was taken, and the highest values are over-represented in it overall.

For the assay, the target named is T1, RBFOX1 RRM RbFoxmut (Fox-RRM*). Put plainly: EMSA; HiTS-Eq, 1 nM pool, 10 min; buffer printed only for the single-RNA assays: 10 mM Tris pH 7.5, 150 mM NaCl, 3.4 mM EDTA, 0.001% NP-40, 30 C. The settings on record: tags: His6 N-terminal (pET28a); label: 5' 32P. A digest of the protocol: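 Purified RbFox RRM, wild type or mutant, was incubated for 10 min in 50 µL with 1 nM of a 5′-radiolabelled RNA pool carrying 7 randomized nucleotides, whose flanks were annealed to DNA oligonucleotides, over a series of increasing protein concentrations. Unbound RNA was resolved on 8% native PAGE, cut out, reverse-transcribed, barcoded by PCR and sequenced on an Illumina HiSeq 2500. Relative association constants were derived from changes in read counts for each RNA species versus the control reaction and normalised to the cognate motif.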
A general note: In EMSA bound probe runs differently from free probe, usually more slowly.
For B1, the binding signal is 0.0927 KA relative to UGCAUGU.
Then B2, with 0.1 KA relative to UGCAUGU; and B3, with 0.114 KA relative to UGCAUGU.
Take B4: the binding signal was 0.0927 KA relative to UGCAUGU.
Then B5, with 0.0785 KA relative to UGCAUGU; and B6, with 0.14 KA relative to UGCAUGU.
Regarding B7, the binding signal was 0.144 KA relative to UGCAUGU.
On to B8, for which the binding signal is 0.117 KA relative to UGCAUGU.
B9: the binding signal was 0.368 KA relative to UGCAUGU.
Take B10: the binding signal was 0.441 KA relative to UGCAUGU.
Turning to B11, the binding signal was 0.289 KA relative to UGCAUGU.
The result for B12 reads 0.194 KA relative to UGCAUGU; that for B13, 0.201 KA relative to UGCAUGU.
Take B14: the binding signal is 0.163 KA relative to UGCAUGU.
Regarding B15, the binding signal was 0.153 KA relative to UGCAUGU.
Then B16, with 0.0542 KA relative to UGCAUGU.
Regarding B17, the binding signal is 0.102 KA relative to UGCAUGU.
Then B18, with 0.28 KA relative to UGCAUGU.
The result for B19 reads 0.129 KA relative to UGCAUGU; that for B20, 0.0703 KA relative to UGCAUGU; that for B21, 0.0684 KA relative to UGCAUGU.
Then B22, with 0.143 KA relative to UGCAUGU; and B23, with 0.0629 KA relative to UGCAUGU.
Consider B24, for which the binding signal is 0.396 KA relative to UGCAUGU.
The result for B25 reads 0.161 KA relative to UGCAUGU; that for B26, 0.309 KA relative to UGCAUGU.
The result for B27 reads 0.302 KA relative to UGCAUGU; that for B28, 0.874 KA relative to UGCAUGU.
With B29, the binding signal was 0.458 KA relative to UGCAUGU.
Then B30, with 0.157 KA relative to UGCAUGU.
Turning to B31, the binding signal is 0.075 KA relative to UGCAUGU.
The result for B32 reads 0.183 KA relative to UGCAUGU.
The result for B33 reads 0.492 KA relative to UGCAUGU.
As for B34, the binding signal was 0.0956 KA relative to UGCAUGU.
